From publication PMC11006913 come the findings set out here.

Test in all cases: PBM; 200 nM protein, PBS
Common to all, as to details: dsDNA, one strand shown

Experiment [1] addresses HOXB9 (Homo sapiens, UniProt P17482 171-250, T197M).
Experiment [2] addresses HOXC9 (Homo sapiens, UniProt P31274 178-260, K195R).
The target in experiment [3] is HOXA7 (Homo sapiens, UniProt P31268 116-202).
Experiment [4] has as its target HOXC10 (Homo sapiens, UniProt Q9NYD6 254-340).
The target of experiment [5] is HOXB6 (Homo sapiens, UniProt P17509 132-218, K202E).
Chain of HOXB6 (Homo sapiens, UniProt P17509 132-218, K202E) (P17509 132-218 K202E): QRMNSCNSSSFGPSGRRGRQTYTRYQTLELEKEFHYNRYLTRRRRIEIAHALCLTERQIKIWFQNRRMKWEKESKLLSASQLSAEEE
In experiment [6] the target is HOXB9 (Homo sapiens, UniProt P17482 171-250).
Chain of HOXB9 (Homo sapiens, UniProt P17482 171-250) (P17482 171-250): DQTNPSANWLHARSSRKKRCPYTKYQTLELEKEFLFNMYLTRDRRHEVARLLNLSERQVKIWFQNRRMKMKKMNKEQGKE
The target of experiment [7] is HOXC9 (Homo sapiens, UniProt P31274 178-260).
Chain of HOXC9 (Homo sapiens, UniProt P31274 178-260) (P31274 178-260): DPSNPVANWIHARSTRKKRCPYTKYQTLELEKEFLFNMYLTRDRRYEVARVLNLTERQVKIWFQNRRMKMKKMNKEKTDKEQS
Experiment [8] addresses HOXD13 (Homo sapiens, UniProt P35453 263-343, T313R).
The target in experiment [9] is HOXC9 (Homo sapiens, UniProt P31274 178-260, R193K).
Chain of HOXC9 (Homo sapiens, UniProt P31274 178-260, R193K) (P31274 178-260 R193K): as the sequence (P31274 178-260) above, with R16K counted along it
The target in experiment [10] is HOXD13 (Homo sapiens, UniProt P35453 263-343).
Chain of HOXD13 (Homo sapiens, UniProt P35453 263-343) (P35453 263-343): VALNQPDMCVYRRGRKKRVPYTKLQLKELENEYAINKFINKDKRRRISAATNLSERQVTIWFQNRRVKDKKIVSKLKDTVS
Experiment [11] concerns the target HOXC10 (Homo sapiens, UniProt Q9NYD6 254-340, K271E).
Experiment [12] concerns the target HOXD13 (Homo sapiens, UniProt P35453 263-343, T313A).
In experiment [13] the target is HOXB9 (Homo sapiens, UniProt P17482 171-250, R186Q).
Chain of HOXB9 (Homo sapiens, UniProt P17482 171-250, R186Q) (P17482 171-250 R186Q): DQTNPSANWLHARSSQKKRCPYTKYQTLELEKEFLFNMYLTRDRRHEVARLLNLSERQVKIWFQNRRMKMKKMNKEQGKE
In experiment [14] the target is HOXC9 (Homo sapiens, UniProt P31274 178-260, R222W).
Chain of HOXC9 (Homo sapiens, UniProt P31274 178-260, R222W) (P31274 178-260 R222W): as the sequence (P31274 178-260) above, with R45W counted along it
Experiment [15] concerns the target HOXA7 (Homo sapiens, UniProt P31268 116-202, W177C).
Experiment [16] concerns the target HOXB6 (Homo sapiens, UniProt P17509 132-218).
Experiment [17] deals with T1, VENTX (Homo sapiens, UniProt O95231 78-163, R121Q).
T1 sequence: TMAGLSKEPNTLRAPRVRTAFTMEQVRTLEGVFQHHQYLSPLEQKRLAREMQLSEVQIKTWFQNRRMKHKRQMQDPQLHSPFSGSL

Experiment [18] has as its target T2, PAX4 (Homo sapiens, UniProt O43316 9-242, R200K).
T2 sequence: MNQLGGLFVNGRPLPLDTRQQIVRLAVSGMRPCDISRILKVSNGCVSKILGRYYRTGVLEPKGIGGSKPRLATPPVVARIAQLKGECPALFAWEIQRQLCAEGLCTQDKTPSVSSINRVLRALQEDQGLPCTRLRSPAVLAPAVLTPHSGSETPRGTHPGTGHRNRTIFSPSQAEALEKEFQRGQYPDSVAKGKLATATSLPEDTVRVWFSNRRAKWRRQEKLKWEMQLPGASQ

In experiment [19] the target is T3, VENTX (Homo sapiens, UniProt O95231 78-163, Y115F).
T3 sequence: T1 sequence with Y38F, Q44R

In experiment [20] the target is T4, PAX4 (Homo sapiens, UniProt O43316 9-242).
T4 sequence: T2 sequence with K192R

The target in experiment [21] is T5, PAX4 (Homo sapiens, UniProt O43316 9-242, R200Q).
T5 sequence: T2 sequence with K192Q

In experiment [22] the target is T6, PAX4 (Homo sapiens, UniProt O43316 9-242, F177V).
T6 sequence: T2 sequence with F169V, K192R

For experiment [23], the target named is T7, PAX4 (Homo sapiens, UniProt O43316 9-242, F177Y).
T7 sequence: T2 sequence with F169Y, K192R

Experiment [24] has as its target T8, PAX4 (Homo sapiens, UniProt O43316 9-242, R227W).
T8 sequence: T2 sequence with K192R, R219W

A further experiment concerns the target CRX (Homo sapiens, UniProt O43186 26-111, R41L).
Experiment [25] deals with ALX1 (Homo sapiens, UniProt Q15699 118-204, L144V).
Chain of ALX1 (Homo sapiens, UniProt Q15699 118-204, L144V) (Q15699 118-204 L144V): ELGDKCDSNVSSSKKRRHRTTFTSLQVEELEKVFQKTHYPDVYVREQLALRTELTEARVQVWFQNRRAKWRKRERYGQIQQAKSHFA
The target in experiment [26] is ALX1 (Homo sapiens, UniProt Q15699 118-204, L144R).
Chain of ALX1 (Homo sapiens, UniProt Q15699 118-204, L144R) (Q15699 118-204 L144R): as the sequence (Q15699 118-204 L144V) above, with V27R counted along it
In experiment [27] the target is ALX1 (Homo sapiens, UniProt Q15699 118-204).
Chain of ALX1 (Homo sapiens, UniProt Q15699 118-204) (Q15699 118-204): as the sequence (Q15699 118-204 L144V) above, with V27L counted along it
Experiment [28] has as its target HOXA4 (Homo sapiens, UniProt Q00056 201-287, W262R).
In experiment [29] the target is HOXA4 (Homo sapiens, UniProt Q00056 201-287, R217L).
Chain of HOXA4 (Homo sapiens, UniProt Q00056 201-287, R217L) (Q00056 201-287 R217L): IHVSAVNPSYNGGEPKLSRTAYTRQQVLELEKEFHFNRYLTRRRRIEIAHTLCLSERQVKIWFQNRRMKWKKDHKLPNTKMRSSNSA
For experiment [30], the target named is HOXA4 (Homo sapiens, UniProt Q00056 201-287).
Chain of HOXA4 (Homo sapiens, UniProt Q00056 201-287) (Q00056 201-287): as the sequence (Q00056 201-287 R217L) above, with L17R counted along it
Experiment [31] has as its target HOXA4 (Homo sapiens, UniProt Q00056 201-287, W262F).
The target in a further experiment is ALX4 (Homo sapiens, UniProt Q9H161 200-286, Q225E).
Chain of ALX4 (Q9H161 200-286 Q225E): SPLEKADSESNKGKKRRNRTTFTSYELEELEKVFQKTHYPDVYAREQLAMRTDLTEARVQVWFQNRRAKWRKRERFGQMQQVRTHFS

Where a chain is given by its changes, count along the chain named.

Chain of HOXC9 (Homo sapiens, UniProt P31274 178-260, K195R) (P31274 178-260 K195R): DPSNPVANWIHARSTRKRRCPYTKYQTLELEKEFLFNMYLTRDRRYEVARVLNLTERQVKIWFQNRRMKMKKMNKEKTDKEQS
Chain of HOXB9 (Homo sapiens, UniProt P17482 171-250, T197M) (P17482 171-250 T197M): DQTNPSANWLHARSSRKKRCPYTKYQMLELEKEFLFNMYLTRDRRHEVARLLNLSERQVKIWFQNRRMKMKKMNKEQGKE
Chain of HOXC10 (Homo sapiens, UniProt Q9NYD6 254-340, K271E) (Q9NYD6 254-340 K271E): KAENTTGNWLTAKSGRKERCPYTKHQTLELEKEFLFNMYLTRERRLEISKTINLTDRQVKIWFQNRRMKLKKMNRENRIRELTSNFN
Chain of HOXC10 (Homo sapiens, UniProt Q9NYD6 254-340) (Q9NYD6 254-340): as the sequence (Q9NYD6 254-340 K271E) above, with E18K counted along it
Chain of HOXD13 (Homo sapiens, UniProt P35453 263-343, T313A) (P35453 263-343 T313A): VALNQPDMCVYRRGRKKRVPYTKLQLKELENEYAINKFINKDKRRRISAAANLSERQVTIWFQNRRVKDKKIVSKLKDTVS
Chain of HOXD13 (Homo sapiens, UniProt P35453 263-343, T313R) (P35453 263-343 T313R): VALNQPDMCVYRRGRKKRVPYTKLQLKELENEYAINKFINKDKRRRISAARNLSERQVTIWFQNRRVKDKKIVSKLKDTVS
Chain of HOXB6 (Homo sapiens, UniProt P17509 132-218) (P17509 132-218): as the sequence (P17509 132-218 K202E) above, with E71K counted along it
Chain of CRX (O43186 26-111 R41L): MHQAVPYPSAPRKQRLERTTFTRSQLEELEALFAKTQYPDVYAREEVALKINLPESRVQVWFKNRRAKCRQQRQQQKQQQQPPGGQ
Chain of HOXA4 (Homo sapiens, UniProt Q00056 201-287, W262R) (Q00056 201-287 W262R): as the sequence (Q00056 201-287 R217L) above, with L17R, W62R counted along it
Chain of HOXA4 (Homo sapiens, UniProt Q00056 201-287, W262F) (Q00056 201-287 W262F): as the sequence (Q00056 201-287 R217L) above, with L17R, W62F counted along it
Chain of HOXA7 (Homo sapiens, UniProt P31268 116-202, W177C) (P31268 116-202 W177C): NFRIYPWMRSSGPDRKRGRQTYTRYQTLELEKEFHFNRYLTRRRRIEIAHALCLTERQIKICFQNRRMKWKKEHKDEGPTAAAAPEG
Chain of HOXA7 (Homo sapiens, UniProt P31268 116-202) (P31268 116-202): as the sequence (P31268 116-202 W177C) above, with C62W counted along it

As for GTAATAAA, the binding signal with HOXB9 [1] was 10.1 upbm affinity estimate (log intensity, higher = more binding, comparable within an allelic series); with HOXC9 [2], 13.2 upbm affinity estimate (log intensity, higher = more binding, comparable within an allelic series); in the experiment with HOXA7 [3], 11.4 upbm affinity estimate (log intensity, higher = more binding, comparable within an allelic series); with HOXC10 [4], 13 upbm affinity estimate (log intensity, higher = more binding, comparable within an allelic series); in the experiment with HOXB6 [5] it was 9.9 upbm affinity estimate (log intensity, higher = more binding, comparable within an allelic series); in the experiment with HOXB9 [6], 12.6 upbm affinity estimate (log intensity, higher = more binding, comparable within an allelic series). Also, the binding signal was 13.3 upbm affinity estimate (log intensity, higher = more binding, comparable within an allelic series) with HOXC9 [7]; 11 upbm affinity estimate (log intensity, higher = more binding, comparable within an allelic series) with HOXD13 [8]; 13.2 upbm affinity estimate (log intensity, higher = more binding, comparable within an allelic series) in the experiment with HOXC9 [9]; 12.1 upbm affinity estimate (log intensity, higher = more binding, comparable within an allelic series) in the experiment with HOXD13 [10]; 12.6 upbm affinity estimate (log intensity, higher = more binding, comparable within an allelic series) with HOXC10 [11]; 11.9 upbm affinity estimate (log intensity, higher = more binding, comparable within an allelic series) in the experiment with HOXD13 [12]. Moreover, the binding signal is 12.3 upbm affinity estimate (log intensity, higher = more binding, comparable within an allelic series) with HOXB9 [13]; 11.4 upbm affinity estimate (log intensity, higher = more binding, comparable within an allelic series) with HOXC9 [14]; 8.79 upbm affinity estimate (log intensity, higher = more binding, comparable within an allelic series) with HOXA7 [15]; 11.8 upbm affinity estimate (log intensity, higher = more binding, comparable within an allelic series) in the experiment with HOXB6 [16].
For the sequence CGCATTAA, the binding signal in the experiment with VENTX [17] was 10.5 upbm affinity estimate (log intensity, higher = more binding, comparable within an allelic series); with PAX4 [18], 11.7 upbm affinity estimate (log intensity, higher = more binding, comparable within an allelic series); in the experiment with VENTX [19], 10.6 upbm affinity estimate (log intensity, higher = more binding, comparable within an allelic series); with PAX4 [20] it was 12.1 upbm affinity estimate (log intensity, higher = more binding, comparable within an allelic series); in the experiment with PAX4 [21] it was 11.6 upbm affinity estimate (log intensity, higher = more binding, comparable within an allelic series); in the experiment with PAX4 [22], 10.4 upbm affinity estimate (log intensity, higher = more binding, comparable within an allelic series). Moreover, the binding signal in the experiment with PAX4 [23] was 11 upbm affinity estimate (log intensity, higher = more binding, comparable within an allelic series); in the experiment with PAX4 [24] it was 10.9 upbm affinity estimate (log intensity, higher = more binding, comparable within an allelic series); in the experiment with CRX, 10.9 upbm affinity estimate (log intensity, higher = more binding, comparable within an allelic series).
CCCGATTA: the binding signal with VENTX [17] was 10.4 upbm affinity estimate (log intensity, higher = more binding, comparable within an allelic series); in the experiment with VENTX [19], 10.6 upbm affinity estimate (log intensity, higher = more binding, comparable within an allelic series).
As to GGCGATTA, the binding signal with VENTX [17] is 11 upbm affinity estimate (log intensity, higher = more binding, comparable within an allelic series); with ALX1 [25], 8.58 upbm affinity estimate (log intensity, higher = more binding, comparable within an allelic series); in the experiment with ALX1 [26] it was 8.54 upbm affinity estimate (log intensity, higher = more binding, comparable within an allelic series); with ALX1 [27], 9.05 upbm affinity estimate (log intensity, higher = more binding, comparable within an allelic series).
For CCCGGTTC, the binding signal was 8.56 upbm affinity estimate (log intensity, higher = more binding, comparable within an allelic series) with HOXB9 [1]; 9.88 upbm affinity estimate (log intensity, higher = more binding, comparable within an allelic series) with HOXA4 [28]; 9.5 upbm affinity estimate (log intensity, higher = more binding, comparable within an allelic series) with HOXC9 [2]; 9.82 upbm affinity estimate (log intensity, higher = more binding, comparable within an allelic series) with HOXA4 [29]; 8.35 upbm affinity estimate (log intensity, higher = more binding, comparable within an allelic series) with HOXB9 [6]; 9.62 upbm affinity estimate (log intensity, higher = more binding, comparable within an allelic series) with HOXC9 [7]. Further, the binding signal is 9.59 upbm affinity estimate (log intensity, higher = more binding, comparable within an allelic series) with HOXC9 [9]; 9.74 upbm affinity estimate (log intensity, higher = more binding, comparable within an allelic series) in the experiment with HOXA4 [30]; 8.47 upbm affinity estimate (log intensity, higher = more binding, comparable within an allelic series) with HOXB9 [13]; 9.68 upbm affinity estimate (log intensity, higher = more binding, comparable within an allelic series) with HOXC9 [14]; 9.9 upbm affinity estimate (log intensity, higher = more binding, comparable within an allelic series) with HOXA4 [31].
For AATAAAAT, the binding signal with HOXB9 [1] was 10 upbm affinity estimate (log intensity, higher = more binding, comparable within an allelic series); in the experiment with HOXC9 [2] it was 12.7 upbm affinity estimate (log intensity, higher = more binding, comparable within an allelic series); with HOXC10 [4], 12.5 upbm affinity estimate (log intensity, higher = more binding, comparable within an allelic series); in the experiment with ALX4, 11.1 upbm affinity estimate (log intensity, higher = more binding, comparable within an allelic series); with HOXB9 [6], 12.1 upbm affinity estimate (log intensity, higher = more binding, comparable within an allelic series); in the experiment with HOXC9 [7], 12.7 upbm affinity estimate (log intensity, higher = more binding, comparable within an allelic series). Besides, the binding signal in the experiment with HOXD13 [8] is 10.8 upbm affinity estimate (log intensity, higher = more binding, comparable within an allelic series); with HOXC9 [9] it was 12.7 upbm affinity estimate (log intensity, higher = more binding, comparable within an allelic series); with HOXD13 [10], 11.8 upbm affinity estimate (log intensity, higher = more binding, comparable within an allelic series); with HOXC10 [11] it was 12 upbm affinity estimate (log intensity, higher = more binding, comparable within an allelic series); with HOXD13 [12] it was 11.8 upbm affinity estimate (log intensity, higher = more binding, comparable within an allelic series); with HOXB9 [13], 11.7 upbm affinity estimate (log intensity, higher = more binding, comparable within an allelic series). Besides, the binding signal in the experiment with HOXC9 [14] is 11.5 upbm affinity estimate (log intensity, higher = more binding, comparable within an allelic series).
